Experimental data reported in paper PMC4336329 (PLoS ONE, 2015).
In all, about 310,000 compounds went through this assay and about 14,000 (4.5%) showed an effect of 50% or more. Effects have a minus sign here. Many of the other results were omitted from the sample, so strong results are more common in it than they were.

Biological target: human ether-à-go-go-related gene (hERG) potassium channel (human, UniProt Q12809)
Test: primary screen, population patch clamp on CHO cells stably expressing hERG; higher = less effect of the substance
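Further: peak tail current of the secondary pulse compared with the same well before compound.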

Sequence of human ether-à-go-go-related gene (hERG) potassium channel (Q12809 whole entry, looked up): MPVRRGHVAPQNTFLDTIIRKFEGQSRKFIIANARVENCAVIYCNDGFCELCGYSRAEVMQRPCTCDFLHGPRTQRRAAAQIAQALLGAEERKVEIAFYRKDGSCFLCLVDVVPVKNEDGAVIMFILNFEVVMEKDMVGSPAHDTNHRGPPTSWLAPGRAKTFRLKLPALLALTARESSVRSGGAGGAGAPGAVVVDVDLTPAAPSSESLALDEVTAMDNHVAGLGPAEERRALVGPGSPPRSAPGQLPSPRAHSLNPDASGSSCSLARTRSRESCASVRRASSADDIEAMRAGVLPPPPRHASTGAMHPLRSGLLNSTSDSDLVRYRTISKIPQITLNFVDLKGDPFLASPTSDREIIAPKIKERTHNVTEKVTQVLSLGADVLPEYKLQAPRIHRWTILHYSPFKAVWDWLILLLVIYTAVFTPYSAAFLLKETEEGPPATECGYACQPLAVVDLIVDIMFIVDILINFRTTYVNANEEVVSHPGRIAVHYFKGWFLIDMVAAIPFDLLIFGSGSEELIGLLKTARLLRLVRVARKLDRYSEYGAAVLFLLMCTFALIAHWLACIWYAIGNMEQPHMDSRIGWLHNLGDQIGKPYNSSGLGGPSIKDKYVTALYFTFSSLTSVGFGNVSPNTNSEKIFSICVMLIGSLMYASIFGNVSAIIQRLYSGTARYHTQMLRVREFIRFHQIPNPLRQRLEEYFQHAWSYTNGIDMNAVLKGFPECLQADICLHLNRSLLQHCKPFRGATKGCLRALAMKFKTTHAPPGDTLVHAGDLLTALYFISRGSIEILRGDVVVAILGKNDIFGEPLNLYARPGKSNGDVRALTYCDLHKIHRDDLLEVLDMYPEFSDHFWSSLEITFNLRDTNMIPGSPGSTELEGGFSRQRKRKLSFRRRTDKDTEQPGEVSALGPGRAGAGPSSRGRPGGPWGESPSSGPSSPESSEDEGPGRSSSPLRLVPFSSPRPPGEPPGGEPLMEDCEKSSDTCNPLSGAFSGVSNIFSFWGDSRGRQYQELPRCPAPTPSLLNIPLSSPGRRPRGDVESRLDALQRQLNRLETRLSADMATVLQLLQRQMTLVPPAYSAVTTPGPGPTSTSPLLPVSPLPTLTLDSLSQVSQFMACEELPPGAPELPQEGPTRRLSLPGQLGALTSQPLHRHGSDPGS

SMILES	hERG current change (%, negative = inhibition) at 10uM [%]
COc1ccc2c(c1)cc1n2CCN2CCCN=C12.Cl	-51.6
CC1CC(C)CN(C/C=C/c2ccccc2[N+](=O)[O-])C1 (centres unmarked)	-55.9
O=C(CNC(=O)c1ccc(OC(F)F)cc1)NCC1CCCO1 (centres unmarked)	2.87
COc1ccc(OCC(=O)N2CCN(C(=O)Cc3ccccc3)CC2)cc1	-32.5
Cc1ccccc1C(=O)N1N=C(c2cccc(NS(C)(=O)=O)c2)CC1c1cccs1 (centres unmarked)	-6.36
CC1CCN(C(=O)C(C)c2ccc([N+](=O)[O-])cc2)CC1 (centres unmarked)	-3.41
COc1cccc(CN2CCN(Cc3ccc(C)o3)CC2CCO)c1 (centres unmarked)	-21.2
CC(C)C(NC(=O)c1ccco1)C(=O)NCC(c1ccco1)N(C)C (centres unmarked)	12.5
Cc1cc(N2CCN(C(=O)c3ccco3)CC2)n2ncnc2n1	-30.3
CCN(CC)C(=O)CN1CCC(c2nc3cc(C)c(C)cc3[nH]2)CC1	-15.7
CCOC(=O)C1(CCCc2ccccc2)CCN(Cc2cnc(C)s2)CC1	-73.1
CN1CCc2c(sc(NC(=O)c3cc(Cl)sc3Cl)c2C(N)=O)C1.Cl	-59.8
Cc1ccc(NC(=O)c2ccccc2NC(=O)c2cccs2)cc1	20.1
Cc1ccc2c(c1)c1ncnc(N3CCc4ccccc4C3)c1n2C	0.68
O=C(NCC1CCN(Cc2ccc(Cl)cc2)CC1)C1CCCN(c2ncnc3c2nc2n3CCCCC2)C1 (centres unmarked)	-65.7
COc1ccccc1N1CCN(C(=O)c2cccc3c(=O)c(C)c(-c4ccccc4)oc23)CC1	-31.2
C=CCNC(=O)C(=O)Nc1ccc2c(c1)N(S(=O)(=O)c1cccs1)CCC2	-14.7
O=C(NCc1ccccc1Cl)c1cc2c(s1)CS(=O)(=O)C2	-4.86
CCn1c(-c2cccs2)nc2ccccc21	-11.4
CCc1ccc(NC(=O)COC(=O)CCCC2=NS(=O)(=O)c3ccccc3N2)cc1	-1.3

SMILES	hERG current change (%, negative = inhibition) at 10uM [%]
COc1ccc(/C=N/NC(=O)c2ccco2)cc1Cn1nc(C)cc1C	-2.47
Cc1ccc(S(=O)(=O)N2CCN(C(=O)c3c(-c4ccccc4)noc3C)CC2)cc1	-4.97
CCOc1ccc(OCC)c(S(=O)(=O)NCc2ccccn2)c1	-1.02
Cc1ccc(C(C(=O)NCc2ccco2)N(C(=O)CNC(=O)c2cccs2)c2ccc(C)cc2)cc1 (centres unmarked)	27.3
COc1ccccc1C(=O)N(CCN(C)C)c1nc2cc(C)cc(C)c2s1.Cl	-82
O=C(CSc1ncn[nH]1)NC12CC3CC(CC(C3)C1)C2	-5.91
Cc1sc2nc(CN3CCOCC3)[nH]c(=O)c2c1-c1ccccc1	2.19
CCOC(=O)c1cnc2c(Cl)c(Cl)ccc2c1NCCN1CCOCC1.Cl	14.3
Nc1c(-c2ccccc2)cnn1-c1cccc(C(F)(F)F)c1	1.64
CC(=O)Nc1ccc(SCCC2CCCCN2C)cc1 (centres unmarked)	7.77
Fc1ccccc1-c1csc(=Nc2cccnc2)n1CCCn1ccnc1	-60.1
CCOC(=O)C(NCCCCl)c1ccccc1 (centres unmarked)	2.53
CC(C)=CCOc1ccc2c(C)c(CC(=O)N3C[C@H]4C[C@@H](C3)c3cccc(=O)n3C4)c(=O)oc2c1C	-57.3
CC1C(=O)N2CCCc3cc(NC(=O)COc4ccc(Cl)cc4)cc1c32 (centres unmarked)	-40.2
O=C1COc2ccc(N3C(=O)c4ccccc4C3=O)cc2N1	27.5
CCOC(=O)CC(NC(=O)Cc1cccs1)c1ccccc1Cl (centres unmarked)	5.29
O=C(NCCN1CCCCC1)/C(=C/c1ccco1)NC(=O)c1ccccc1	-40.6
C(#CCN1CCOCC1)COCc1ccccc1.Cl	11.1
Cc1nc(N2CCOCC2)c2oc3ccccc3c2n1	-9.35
C=CCN(CC=C)CCOc1ccc(C)cc1[N+](=O)[O-].O=C(O)C(=O)O	-47.3

SMILES	hERG current change (%, negative = inhibition) at 10uM [%]
C/C(=N\NC(=O)c1[nH]c2c([N+](=O)[O-])cc(C)cc2c1-c1ccccc1)c1cccnc1	6.67
O=C(CN1CCN(S(=O)(=O)c2ccc(Br)cc2)CC1)N/N=C/c1ccccc1C(=O)O	14.2
CCOc1ccc2nc(NS(=O)(=O)c3cccs3)sc2c1	20.8
Clc1cccc(Cc2ccc(Cl)nn2)c1	-3.46
Cc1cccc[n+]1CCCCCCCCCC[n+]1ccccc1C.[Br-]	37.8
C[C@H](NC(=O)c1ccccc1Cl)C(=O)OCc1cn2cc(Cl)ccc2n1	-7.08
CC(C)OC(=O)CCC1(C(=O)O)CCC(=O)NC1 (centres unmarked)	7.55
Cc1ccc(N(C)S(=O)(=O)c2cccc(C(=O)NCC(c3ccco3)N3CCCC3)c2)cc1 (centres unmarked)	-62.5
S=c1[nH]nc(COc2ccccc2)n1/N=C/C=C/c1ccco1	3.42
Cc1cccc(NS(=O)(=O)c2ccc(C(=O)NCC(c3ccco3)N3CCCCC3)cc2)c1C (centres unmarked)	-55.6
O=C1CC2(CCN(C(=O)c3c(F)cccc3Cl)CC2)Oc2ccccc21	-41.2
O=C1COc2ccc3ccccc3c21	-4.35
COc1ccc(OC)c2c1C(=O)C(Cl)=C(Cl)C2=O	13.4
CC(C)c1ccc(C(=O)NCCCN2CCOCC2)cc1	-5.2
Nc1ccc(-c2cnc[nH]2)cc1[N+](=O)[O-]	-0.302
CCOCCCNC(C(=O)Nc1ccc(OC)c(Cl)c1)c1ccccc1 (centres unmarked)	-35.1
CC1(C)CC(=O)c2c(Cc3ccccc3)noc2C1	12.1
O=C(CCN1CCN(c2ccccc2)CC1)Nc1ccc(Cl)cc1	-17.9
CCCN1CCN(CC(=O)Nc2cc(OCC)ccc2OCC)CC1.Cl	-57.6
